Experimental data published in PubChem BioAssay (Tox21).
Several values for one entry are separate records, joined by “and”; a condition that tells them apart may be missing. Equal entries are not always repeated. Results filed as inconclusive are left out. Where a call stands in place of a potency, no number is given. Some structures have more than one record in an assay (separate samples or runs), and their calls can disagree. Activity calls are given as the source filed them. Unless noted, the call rests on the fitted dose curve; in most records, active means well fitted curve in the direction sought with a large enough effect in the repeat runs; inconclusive means weak or mixed curves; inactive means no such curve, though single readings can be large; an effect the other way counts as inactive or inconclusive.

Key:
[1] = qHTS assay for identifying genotoxic compounds that show differential cytotoxicity against isogenic chicken DT40 cell lines with known DNA damage response pathways - Rev3 mutant cell line (AID 743014); further: nearly all actives have a fitted effect of over 55% in size; further: potency means the concentration at half of the fitted maximal effect
[2] = qHTS assay for identifying genotoxic compounds that show differential cytotoxicity against isogenic chicken DT40 cell lines with known DNA damage response pathways - Rad54/Ku70 mutant cell line (AID 743015); further: nearly all actives have a fitted effect of over 60% in size; further: potency means the concentration at half of the fitted maximal effect
[3] = qHTS assay to identify small molecule antagonists of the androgen receptor (AR) signaling pathway - cell viability counter screen (AID 743033; further: nearly all actives have a fitted effect of over 45% in size; further: potency means the concentration at half of the fitted maximal effect)
[4] = biological target: Androgen receptor (Homo sapiens) (UniProt P10275); test: qHTS assay to identify small molecule antagonists of the androgen receptor (AR) signaling pathway (AID 743035; active means well fitted inhibition curve with a large enough effect in the signal ratio in the repeat runs, not every such curve was filed as active; the % refers to the signal ratio)
Procedure, shortened: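 HEK293 cells stably carrying a UAS-driven beta-lactamase reporter (AR-UAS-bla GripTite) were plated for 4 h at 37C, then given compound and the agonist R1881 and incubated 16 h. Reporter activity was read by LiveBLAzer B/G FRET fluorescence after 2 h at room temperature.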

[5] = biological target: Androgen receptor (Homo sapiens) (UniProt P10275); test: qHTS assay to identify small molecule agonists of the androgen receptor (AR) signaling pathway (AID 743036; active means well fitted activation curve with a large enough effect in the signal ratio in the repeat runs, with a control signal flat, not every such curve was filed as active; the % refers to the signal ratio)
Procedure, shortened: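 HEK293 cells stably carrying a UAS-driven beta-lactamase reporter (GeneBLAzer AR-UAS-bla-GripTite) were plated at 2,000 cells/well, rested 4 h at 37C, then exposed to compounds in DMSO for 16 h. LiveBLAzer B/G FRET substrate was added for 2 h at room temperature; fluorescence read.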

[6] = biological target: Androgen receptor (Homo sapiens) (UniProt P10275); test: qHTS assay to identify small molecule agonists of the androgen receptor (AR) signaling pathway using the MDA cell line (AID 743040; further: nearly all actives have a fitted effect of over 20% in size)
Procedure, shortened: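 After a 5 h incubation at 37C and 0% CO2, MDA-kb2 reporter cells were dosed with compounds in DMSO and kept 16 h under the same conditions. Luciferase activity was then read as luminescence with ONE-Glo.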

[7] = qHTS assay to identify small molecule antagonists of the androgen receptor (AR) signaling pathway using the MDA cell line - cell viability counter screen (AID 743041; further: nearly all actives have a fitted effect of over 45% in size; further: potency means the concentration at half of the fitted maximal effect)
Procedure, shortened: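 R1881-driven MDA-kb2 AR-luc cells, 3,000/well, were dosed with library compounds for 16 h; cell health came from CellTiter-Fluor fluorescence in the reporter wells.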

[8] = biological target: Androgen receptor (Homo sapiens) (UniProt P10275); test: qHTS assay to identify small molecule antagonists of the androgen receptor (AR) signaling pathway using the MDA cell line (AID 743042; further: nearly all actives have a fitted effect of over 55% in size)
Procedure, shortened: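 Antagonist mode: compounds plus R1881 agonist added to MDA-kb2 AR-luc cells, incubated 16 h at 37C. Luciferase reporter luminescence quantified, with multiplexed CellTiter-Fluor readout for cell viability.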

[9] = qHTS assay for identifying genotoxic compounds that show differential cytotoxicity against isogenic chicken DT40 cell lines with known DNA damage response pathways - wild type cell line (AID 743012); further: nearly all actives have a fitted effect of over 60% in size; further: potency means the concentration at half of the fitted maximal effect
Procedure, shortened: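 Parental DNA repair-proficient DT40 cells, 300 per well, were pre-incubated ~0.5 h at 37 C/5% CO2, pin-dosed with compounds in DMSO, then incubated 40 h. Viability was read as CellTiter-Glo luminescence after 30 min at room temperature.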

Sequence of Androgen receptor (Homo sapiens) (P10275 whole entry, looked up): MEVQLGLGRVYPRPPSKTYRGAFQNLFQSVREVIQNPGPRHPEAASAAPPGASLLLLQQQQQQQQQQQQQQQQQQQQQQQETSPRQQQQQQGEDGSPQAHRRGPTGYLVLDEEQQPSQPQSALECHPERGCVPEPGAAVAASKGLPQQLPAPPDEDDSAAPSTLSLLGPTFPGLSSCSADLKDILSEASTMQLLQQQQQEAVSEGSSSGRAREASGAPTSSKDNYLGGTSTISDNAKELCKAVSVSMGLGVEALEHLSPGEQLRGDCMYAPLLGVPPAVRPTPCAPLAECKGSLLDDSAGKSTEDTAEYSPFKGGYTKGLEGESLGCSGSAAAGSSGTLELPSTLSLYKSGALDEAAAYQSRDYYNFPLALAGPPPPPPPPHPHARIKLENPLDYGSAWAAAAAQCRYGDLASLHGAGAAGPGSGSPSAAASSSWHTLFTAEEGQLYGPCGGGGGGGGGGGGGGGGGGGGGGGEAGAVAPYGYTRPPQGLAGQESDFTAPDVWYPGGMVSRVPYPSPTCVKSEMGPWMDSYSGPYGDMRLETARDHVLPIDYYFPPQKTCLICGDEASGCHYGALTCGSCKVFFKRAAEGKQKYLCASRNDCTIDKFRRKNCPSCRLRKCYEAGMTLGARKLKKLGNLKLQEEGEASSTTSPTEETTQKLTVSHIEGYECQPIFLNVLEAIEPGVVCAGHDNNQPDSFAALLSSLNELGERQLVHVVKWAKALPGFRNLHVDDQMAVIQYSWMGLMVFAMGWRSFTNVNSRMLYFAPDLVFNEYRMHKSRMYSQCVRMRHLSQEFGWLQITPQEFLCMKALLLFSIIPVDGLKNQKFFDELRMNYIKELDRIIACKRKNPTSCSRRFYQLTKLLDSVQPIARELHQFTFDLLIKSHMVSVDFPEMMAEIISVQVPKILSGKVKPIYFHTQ

Question: Which Potency [1] does the source give for `CN(C)Cc1ccccc1O` here?
Answer: inactive

Question: What about the Potency [2] of the same compound?
Answer: inactive

Question: What about the Potency [3] of the same compound?
Answer: inactive

Question: What about the Potency [4] of the same compound?
Answer: inactive

Question: And the Potency [5]?
Answer: inactive

Question: And the outcome [6]?
Answer: inactive

Question: What about the Potency [7] of the same compound?
Answer: inactive

Question: And the Potency [8]?
Answer: inactive

Question: For `Cc1ccc(O)c(O)c1`, which Potency [9] is on record?
Answer: 16.7 µM (active)

Question: What about the Potency [1] of the same compound?
Answer: 13.3 µM (active)

Question: And the Potency [3]?
Answer: inactive

Question: What about the Potency [7] of the same compound?
Answer: inactive

Question: Which results are given for `CCCC(=O)OCCc1ccccc1`?
Answer: Potency [9]: inactive; Potency [1]: inactive; Potency [3]: inactive; Potency [7]: inactive

Question: Which Potency [9] does the source give for `c1cnccn1` here?
Answer: inactive

Question: And the Potency [1]?
Answer: inactive

Question: And the Potency [2]?
Answer: inactive

Question: And the Potency [3]?
Answer: inactive

Question: What about the Potency [7] of the same compound?
Answer: inactive

Question: For `O=C(O)CCN(C1(C(=O)NO)CCCC1)S(=O)(=O)c1ccc(Oc2ccc(F)cc2)cc1`, which Potency [9] is on record?
Answer: inactive

Question: What about the Potency [1] of the same compound?
Answer: inactive

Question: And the Potency [3]?
Answer: inactive

Question: Which Potency [9] does the source give for `O=C(Oc1ccccc1)Oc1ccccc1` here?
Answer: inactive

Question: And the Potency [1]?
Answer: inactive

Question: What about the Potency [3] of the same compound?
Answer: inactive

Question: For `c1ccc(SSc2ccccc2)cc1`, which Potency [1] is on record?
Answer: 27.5 µM (active)

Question: And the Potency [3]?
Answer: inactive

Question: What about the Potency [7] of the same compound?
Answer: inactive

Question: For `CCc1oc2ccccc2c1C(=O)c1cc(I)c(O)c(I)c1`, which Potency [9] is on record?
Answer: 29.8 µM (active)

Question: And the Potency [1]?
Answer: 33.5 µM (active)

Question: What about the Potency [3] of the same compound?
Answer: inactive

Question: With `COC(=O)Nc1nc2ccc(C(=O)c3ccccc3)cc2[nH]1` as the compound, how does the Potency [9] read?
Answer: 0.285 µM (active)

Question: What about the Potency [1] of the same compound?
Answer: 0.32 µM (active)

Question: And the Potency [3]?
Answer: inactive

Question: And the outcome [6]?
Answer: inactive

Question: What about the Potency [7] of the same compound?
Answer: inactive

Question: What about the Potency [8] of the same compound?
Answer: inactive

Question: Which results are given for `CCCCCCCCCCCCCCCC[N+](C)(C)CC`?
Answer: Potency [9]: 376 nM (active) and 866 nM (active); Potency [1]: 422 nM (active) and 866 nM (active); Potency [3]: 9.52 µM (active) and 21.9 µM (active); Potency [7]: 18.8 µM (active) and 43.4 µM (active)

Question: With `CC(C)=CCC1=C(O)c2ccccc2C(=O)C1=O` as the compound, how does the Potency [1] read?
Answer: 48.3 µM (active)

Question: And the Potency [2]?
Answer: 60.8 µM (active)

Question: And the outcome [6]?
Answer: inactive

Question: And the Potency [8]?
Answer: inactive

Question: What does the source list for `COc1cccc(OC)c1C(=O)O`?
Answer: Potency [1]: inactive; Potency [2]: inactive; Potency [3]: inactive; Potency [7]: inactive

Question: Which Potency [9] does the source give for `Cc1cc(C(C#N)c2ccc(Cl)cc2)c(Cl)cc1NC(=O)c1cc(I)cc(I)c1O` (configuration not stated) here?
Answer: 26.6 µM (active)

Question: And the Potency [2]?
Answer: 26.6 µM (active)

Question: What about the Potency [3] of the same compound?
Answer: inactive

Question: Which results are given for `Cc1cccc(C(=O)O)c1O`?
Answer: Potency [9]: inactive; Potency [1]: inactive; Potency [3]: inactive

Question: For `CC(C)(C)c1csc(-c2cc3cc(OCc4ccccc4CC(=O)O)ccc3o2)n1`, which Potency [2] is on record?
Answer: 61.1 µM (active)

Question: For `O=C1NC(=O)[C@@H]2CC=CC[C@H]12`, which Potency [9] is on record?
Answer: 61.1 µM (active)

Question: What about the Potency [1] of the same compound?
Answer: 48.6 µM (active)

Question: What about the Potency [3] of the same compound?
Answer: inactive

Question: What about the Potency [7] of the same compound?
Answer: inactive

Question: What does the source list for `Cc1cc(C)c(/C=C2\C(=O)Nc3ccccc32)[nH]1`?
Answer: Potency [9]: inactive; Potency [3]: inactive; Potency [4]: inactive; outcome [6]: inactive; Potency [7]: inactive; Potency [8]: inactive

Question: What does the source list for `Clc1nnc(Cl)c2ccccc12`?
Answer: Potency [2]: inactive; Potency [3]: inactive; Potency [7]: inactive

Question: With `Oc1cc(Cl)cc(Cl)c1Cl` as the compound, how does the Potency [3] read?
Answer: 50.2 µM (active)

Question: With `O=C1CCCCCCCCCCCCCCCO1` as the compound, how does the Potency [9] read?
Answer: inactive

Question: What about the Potency [2] of the same compound?
Answer: inactive

Question: What about the Potency [3] of the same compound?
Answer: inactive

Question: For `Cc1c(C)c2c(c(C)c1O)CC[C@@](C)(CCC[C@H](C)CCC[C@H](C)CCCC(C)C)O2`, which Potency [9] is on record?
Answer: inactive

Question: And the Potency [1]?
Answer: inactive

Question: And the Potency [3]?
Answer: inactive

Question: For `CCCCCCCC/C=C\CCCCCCCCN`, which Potency [9] is on record?
Answer: inactive

Question: And the Potency [1]?
Answer: inactive

Question: What about the Potency [3] of the same compound?
Answer: inactive

Question: For `C1CCC(SSC2CCCCC2)CC1`, which Potency [9] is on record?
Answer: inactive

Question: What about the Potency [2] of the same compound?
Answer: inactive

Question: What about the Potency [3] of the same compound?
Answer: inactive

Question: And the Potency [7]?
Answer: inactive

Question: Which Potency [9] does the source give for `CCCCCCCCCCCCCC[N+](C)(C)C` here?
Answer: 237 nM (active) and 527 nM (active) and 217 nM (active)

Question: What about the Potency [1] of the same compound?
Answer: 298 nM (active) and 469 nM (active) and 193 nM (active)

Question: What about the Potency [2] of the same compound?
Answer: 376 nM (active) and 469 nM (active) and 217 nM (active)

Question: What about the Potency [3] of the same compound?
Answer: 15.1 µM (active) and 21.8 µM (active)

Question: And the Potency [7]?
Answer: 18.8 µM (active) and 41.8 µM (active)

Question: Which Potency [9] does the source give for `CC(=O)[C@H]1CC[C@H]2[C@@H]3CCC4=CC(=O)CC[C@]4(C)[C@H]3CC[C@]12C` here?
Answer: 6.68 µM (active) and 13.6 µM (active) and 7.7 µM (active)

Question: And the Potency [1]?
Answer: 9.44 µM (active) and 6.82 µM (active) and 6.86 µM (active)

Question: And the Potency [2]?
Answer: 9.44 µM (active) and 12.1 µM (active) and 12.2 µM (active)

Question: And the Potency [3]?
Answer: inactive and 43.6 µM (active)

Question: What about the Potency [7] of the same compound?
Answer: inactive

Question: Which results are given for `CCN1C(=O)c2ccccc2C1Nc1ccc(OCCN2CCCCC2)cc1` (configuration not stated)?
Answer: Potency [9]: 26.6 µM (active); Potency [1]: inactive; Potency [3]: inactive; Potency [4]: inactive; Potency [5]: inactive; outcome [6]: inactive; Potency [7]: inactive; Potency [8]: inactive

Question: Which Potency [3] does the source give for `CCC(CC)(CC(=O)Nc1cccc(/C=C/c2nc(C3CCC3)cs2)c1)C(=O)O` here?
Answer: inactive

Question: What about the Potency [7] of the same compound?
Answer: inactive

Question: For `Cc1cc(C(C)(C)C)cc(C)c1CC1=NCCN1`, which Potency [9] is on record?
Answer: inactive

Question: And the Potency [2]?
Answer: inactive

Question: And the Potency [7]?
Answer: inactive

Question: Which Potency [9] does the source give for `C=CCn1c(=O)n(CC=C)c(=O)n(CC=C)c1=O` here?
Answer: inactive

Question: What about the Potency [3] of the same compound?
Answer: inactive

Question: Which results are given for `CC1=CCC(=C(C)C)CC1`?
Answer: Potency [9]: inactive; Potency [1]: inactive; Potency [2]: inactive; Potency [3]: inactive; Potency [7]: inactive

Question: With `Cc1ccc(-c2ccccc2)cc1` as the compound, how does the Potency [9] read?
Answer: inactive

Question: And the Potency [2]?
Answer: inactive

Question: What about the Potency [3] of the same compound?
Answer: inactive

Question: What about the Potency [7] of the same compound?
Answer: inactive

Question: Which Potency [9] does the source give for `CCO[Si](OCC)(OCC)OCC` here?
Answer: inactive

Question: What about the Potency [1] of the same compound?
Answer: inactive

Question: And the Potency [3]?
Answer: inactive

Question: And the Potency [7]?
Answer: inactive

Question: For `CCC(CC)C(C)CCOC(C)=O` (configuration not stated), which Potency [9] is on record?
Answer: inactive

Question: And the Potency [1]?
Answer: inactive

Question: And the Potency [2]?
Answer: inactive

Question: What about the Potency [3] of the same compound?
Answer: inactive

Question: And the Potency [7]?
Answer: inactive

Question: What does the source list for `CC[N+](CC)(CC)CCOc1ccc(/C=C/c2ccccc2)cc1`?
Answer: Potency [9]: 944 nM (active) and 750 nM (active); Potency [1]: 750 nM (active) and 668 nM (active); Potency [3]: inactive; Potency [7]: 29.8 µM (active)

Question: What does the source list for `Cc1cc(-n2nc3ccc(Cl)cc3n2)c(O)c(C(C)(C)C)c1`?
Answer: Potency [9]: inactive; Potency [1]: inactive; Potency [2]: inactive; Potency [3]: inactive; Potency [7]: inactive
